Among all 100,000 compounds or so, about 4,200 (4.2%) were called active.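 The calls were made as follows: active = single-dose well whose peak fluorescence ratio is a statistical outlier from its plate by either plate-standardised score or position-corrected B-score; inactive = the rest.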 The sample as a whole holds a higher share of actives than the screen did.
The molecules below were run against Voltage-dependent T-type calcium channel subunit alpha-1H (Homo sapiens) (UniProt O95180) (assay: Cav3.2 calcium influx blockers – cell-based, Fluo-4 calcium fluorescence, FDSS, MLSMR library, primary screen (AID 449739)). Conditions: Cav3.2-expressing cells, at 10 µM, stronger effect = lower value.
Chain of Voltage-dependent T-type calcium channel subunit alpha-1H (Homo sapiens) (O95180 whole entry, looked up): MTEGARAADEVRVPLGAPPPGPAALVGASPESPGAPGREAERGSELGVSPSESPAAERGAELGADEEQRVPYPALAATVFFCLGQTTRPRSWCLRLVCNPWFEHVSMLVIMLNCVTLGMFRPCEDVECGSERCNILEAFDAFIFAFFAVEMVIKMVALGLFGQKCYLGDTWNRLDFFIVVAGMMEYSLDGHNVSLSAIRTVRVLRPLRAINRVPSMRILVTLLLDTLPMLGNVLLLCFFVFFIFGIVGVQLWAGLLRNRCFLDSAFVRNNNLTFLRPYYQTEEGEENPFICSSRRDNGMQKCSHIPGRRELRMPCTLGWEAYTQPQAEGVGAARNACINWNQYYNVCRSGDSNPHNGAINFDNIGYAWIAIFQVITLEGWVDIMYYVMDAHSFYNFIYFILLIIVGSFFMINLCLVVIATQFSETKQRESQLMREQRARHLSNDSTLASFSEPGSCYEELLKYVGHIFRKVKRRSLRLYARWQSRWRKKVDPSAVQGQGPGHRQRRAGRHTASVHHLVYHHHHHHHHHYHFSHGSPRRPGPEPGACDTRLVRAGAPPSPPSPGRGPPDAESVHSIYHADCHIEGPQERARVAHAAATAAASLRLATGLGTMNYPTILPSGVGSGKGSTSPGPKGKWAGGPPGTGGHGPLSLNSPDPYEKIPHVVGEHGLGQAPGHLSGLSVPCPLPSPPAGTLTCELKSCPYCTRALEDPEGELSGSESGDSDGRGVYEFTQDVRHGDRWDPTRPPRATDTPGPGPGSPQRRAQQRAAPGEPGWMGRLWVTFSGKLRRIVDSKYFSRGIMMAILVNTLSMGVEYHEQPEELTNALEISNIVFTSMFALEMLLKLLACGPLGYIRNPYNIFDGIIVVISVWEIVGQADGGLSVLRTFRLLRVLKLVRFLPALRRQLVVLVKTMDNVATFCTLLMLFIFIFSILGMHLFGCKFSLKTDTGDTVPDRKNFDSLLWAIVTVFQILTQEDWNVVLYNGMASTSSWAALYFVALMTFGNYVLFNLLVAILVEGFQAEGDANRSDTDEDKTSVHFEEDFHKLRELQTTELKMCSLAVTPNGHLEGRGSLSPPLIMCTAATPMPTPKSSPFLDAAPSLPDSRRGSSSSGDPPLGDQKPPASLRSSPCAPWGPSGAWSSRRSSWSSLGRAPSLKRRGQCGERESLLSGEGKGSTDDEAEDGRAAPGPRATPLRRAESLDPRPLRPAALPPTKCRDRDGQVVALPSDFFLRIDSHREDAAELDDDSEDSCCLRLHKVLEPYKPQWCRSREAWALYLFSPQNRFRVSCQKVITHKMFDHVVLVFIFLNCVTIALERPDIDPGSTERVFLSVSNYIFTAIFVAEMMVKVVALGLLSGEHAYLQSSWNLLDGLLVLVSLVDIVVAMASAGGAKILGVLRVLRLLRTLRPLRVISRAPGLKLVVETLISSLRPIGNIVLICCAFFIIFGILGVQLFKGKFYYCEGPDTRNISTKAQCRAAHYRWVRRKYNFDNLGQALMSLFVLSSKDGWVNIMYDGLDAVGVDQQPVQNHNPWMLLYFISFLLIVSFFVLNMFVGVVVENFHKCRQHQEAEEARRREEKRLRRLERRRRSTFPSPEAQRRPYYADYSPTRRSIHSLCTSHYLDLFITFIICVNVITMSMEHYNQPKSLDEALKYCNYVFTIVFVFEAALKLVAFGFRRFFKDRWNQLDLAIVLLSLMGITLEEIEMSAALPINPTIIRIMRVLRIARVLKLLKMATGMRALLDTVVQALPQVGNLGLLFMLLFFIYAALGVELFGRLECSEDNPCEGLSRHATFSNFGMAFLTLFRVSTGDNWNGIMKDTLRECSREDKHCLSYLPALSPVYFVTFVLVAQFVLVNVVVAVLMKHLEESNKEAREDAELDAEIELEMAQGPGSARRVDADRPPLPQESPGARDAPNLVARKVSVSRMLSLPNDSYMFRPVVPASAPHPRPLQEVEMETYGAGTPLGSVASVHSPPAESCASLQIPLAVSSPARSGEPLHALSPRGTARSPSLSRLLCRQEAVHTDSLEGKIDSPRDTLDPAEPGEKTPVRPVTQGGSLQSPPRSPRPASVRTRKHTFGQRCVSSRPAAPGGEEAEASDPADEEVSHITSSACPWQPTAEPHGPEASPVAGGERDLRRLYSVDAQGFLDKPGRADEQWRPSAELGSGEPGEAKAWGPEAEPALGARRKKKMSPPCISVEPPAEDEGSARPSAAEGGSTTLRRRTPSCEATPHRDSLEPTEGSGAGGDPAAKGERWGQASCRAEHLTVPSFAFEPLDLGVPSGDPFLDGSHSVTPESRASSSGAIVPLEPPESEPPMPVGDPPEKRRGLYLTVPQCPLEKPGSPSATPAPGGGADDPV
For `COc1cccc(N(CC(=O)N2CCc3ccccc3C2)S(C)(=O)=O)c1`, the B-score was 1.04 (inactive).
With `O=C(CCCN1C(=O)c2cccc3cccc(c23)C1=O)N1CCN(Cc2ccc3c(c2)OCO3)CC1` the B-score was -2.86 (inactive).
With `CCC1(CC)C(=O)C2=C3C1[C@H](C(=O)OC)C=C(C(=O)OC)C[C@H]3[C@H]1C(=O)N(Cc3ccccc3)C(=O)[C@H]1[C@H]2C` (some centres undefined) the B-score was 0.691 (inactive).
For `COc1ccc(CCNC(=O)C2CC3Cn4c(nc5cc(C)c(C)cc54)C3N2C)cc1` (centres undefined), the B-score was 0.841 (inactive).
`C#CCNC(=O)C1=C[C@@H](c2ccccc2)[C@H](CCCO)[C@@H](OCC)O1` was tested, and the B-score was 1.09 (inactive).
In the case of `O=C(CSc1nnc(-c2c[nH]c3ccccc23)o1)c1ccccc1`, the B-score is reported as 0.381 (inactive).
`O=C(CN1CCN(c2ncc(C(F)(F)F)cc2Cl)CC1)Nc1ccc2c(c1)OCO2` was tested, and the B-score was -1.4 (inactive).
For `Cc1ccccc1NC(=O)c1ccccc1`, the B-score was 0.346 (inactive).
For `Cc1ccc(C(=O)N/N=C/c2sc(=O)n(Cc3cccc(C(=O)O)c3)c2Cl)cc1`, the B-score was 2.4 (inactive).
In the case of `O=c1cc(CO)oc(C(Nc2cccc(C(F)(F)F)c2)c2ccccn2)c1O` (centres undefined), the B-score is reported as -0.112 (inactive).
In the case of `ONC(=Nc1ccc(Cl)cc1)c1ccccc1Cl`, the B-score is reported as -1.41 (inactive).
In the case of `COc1ccc2oc(C)c(NC(C)=O)c2c1`, the B-score is reported as 0.131 (inactive).
For `O=C(O)C1=C[C@H](c2cccs2)C[C@H](OCCCCO)O1`, the B-score was 0.408 (inactive).
For `CC1=CC(C)(C)Nc2ccc(OC(=O)C(Cc3ccccc3)N3C(=O)C4CCCCC4C3=O)cc21` (centres undefined), the B-score was -5.23 (active).
With `Cc1cc2c(c(=O)n1Cc1ccco1)C(c1ccccc1)C(C#N)=C(N)O2` (centres undefined) the B-score was 0.691 (inactive).
`COC(=O)C1(O)CC(C(C)C)=NN1C(=O)c1ccc(Cl)cc1` (centres undefined) was tested, and the B-score was -0.542 (inactive).
With `CC(C)C(=O)NC(=S)Nc1ccccc1F` the B-score was -0.107 (inactive).
`CSc1cc(C)n(-c2ccccc2C)c(=S)c1C(C)=O` was tested, and the B-score was 0.0764 (inactive).
In the case of `Cc1cccc(NC(=O)CN2C(=O)CNC2=O)c1`, the B-score is reported as -0.246 (inactive).
With `Cc1cc([N+](=O)[O-])c(NC2CCCCC2)c([N+](=O)[O-])c1` the B-score was -0.266 (inactive).
In the case of `CC(C)(CCl)C(=O)Nc1ccc(Sc2ccc(F)cc2)cc1`, the B-score is reported as -7.91 (active).
For `CCCc1[nH]nc2c1C(c1ccc(OC)c(Cn3nc(C)c(Br)c3C)c1)C(C#N)=C(N)O2` (centres undefined), the B-score was -0.964 (inactive).
For `Cc1ccc(-c2csc(NCCc3nc4cc(Cl)c(Cl)cc4n3CCOCCO)n2)cc1`, the B-score was -0.914 (inactive).
For `COc1ccc(OC)c2sc(NC(=O)C3COc4ccccc4O3)nc12` (centres undefined), the B-score was -4.42 (active).
For `COc1cc(C2OC(c3cc(OC)c(OC)c(OC)c3)C(C)C2C)cc(OC)c1OC` (centres undefined), the B-score was -2.38 (inactive).
With `CCCC(=O)Nc1cc(OCC)c(NC(=O)NC2CCCCC2)cc1OCC` the B-score was 0.0578 (inactive).
For `Cc1cccc(OCc2nnc(SCc3nc4cc(C(F)(F)F)ccc4c(=O)[nH]3)o2)c1`, the B-score was -1.8 (inactive).
`Cc1nnsc1S(=O)(=O)Cc1ccccc1Cl` was tested, and the B-score was 0.123 (inactive).
For `Cc1ccccc1NC(=O)CNc1ccccc1N1CCCCC1`, the B-score was -8.5 (active).
In the case of `Cc1nc(NC(=O)c2cccc(Cl)c2)sc1-c1csc(Nc2cccc(Cl)c2)n1`, the B-score is reported as 1.63 (inactive).
With `CCCCc1nc2ccccc2c(=O)n1NC(=O)c1c(O)c2cccc3c2n(c1=O)CC3` the B-score was -7.27 (active).
In the case of `Cn1cc([N+](=O)[O-])c(C(=O)Nc2ccc3c(c2)OCCO3)n1`, the B-score is reported as 0.353 (inactive).
With `COc1cc(NS(=O)(=O)c2ccc(N=Cc3c(C)[nH]n(-c4ccccc4)c3=O)cc2)nc(OC)n1` the B-score was 1.56 (inactive).
In the case of `Cc1ccc(-c2noc(CCC(N)=O)n2)cc1`, the B-score is reported as 0.127 (inactive).
In the case of `CCCSc1nc2c(c(=O)[nH]c(=O)n2C)n1CCc1ccccc1`, the B-score is reported as -0.0804 (inactive).
In the case of `Cc1cc(C)cc(OCc2nnc(SCC(=O)Nc3ccccc3)o2)c1`, the B-score is reported as 0.346 (inactive).
In the case of `O=C(NCCc1ccc2c(c1)OCCO2)c1cc2ccccc2o1`, the B-score is reported as -3.85 (active).
`O=C(CCCCn1c(=O)[nH]c2ccccc2c1=O)NCc1ccc2c(c1)OCO2` was tested, and the B-score was -0.0333 (inactive).
With `CCCn1c(C(O)c2cc(OC)ccc2OC)nc2ccccc21` (centres undefined) the B-score was -1.69 (inactive).
`O=C(CSC1=Nc2ccccc2C2=NC(CC(=O)NCc3ccco3)C(=O)N12)NCc1ccco1` (centres undefined) was tested, and the B-score was 0.442 (inactive).
`COC(=O)/C(=C\Nc1ccccc1)NC(=O)c1ccc(Cl)cc1Cl` was tested, and the B-score was -5.14 (active).
With `COC(=O)COc1cccc2c(=O)n(CC(=O)NCCc3ccc(OC)c(OC)c3)ccc12` the B-score was 1.52 (inactive).
For `CCCC(=O)N1CCc2[nH]c3ccccc3c2C1`, the B-score was 1.88 (inactive).
For `O=C(Cc1ccc(S(=O)(=O)N2CCCC2)s1)NC1CCCCCC1`, the B-score was 0.271 (inactive).
In the case of `CC(=O)c1ccc2c(ccc3ccccc32)c1`, the B-score is reported as -0.705 (inactive).
`CCOc1ccc(S(=O)(=O)n2ccnc2)c2ccccc12` was tested, and the B-score was 0.109 (inactive).
`Cn1c(C(=O)N2CCC(C(N)=O)CC2)cc2c(=O)n(C)c3ccccc3c21` was tested, and the B-score was 0.0764 (inactive).
`O=C(Nc1ccc(Cl)c(Cl)c1)N1CC=C(c2ccccc2)CC1` was tested, and the B-score was -6.72 (active).
In the case of `O=S(=O)(c1cnccc1N1CCN(/N=C/c2ccc(Br)cc2)CC1)N1CCCCC1`, the B-score is reported as -0.791 (inactive).
For `CCCn1c(SCC(=O)Nc2cccc(C(=O)OCC)c2)nnc1-c1ccoc1C`, the B-score was -5.22 (active).
For `Cc1n[nH]c(=S)n1/N=C/c1ccc(Br)o1`, the B-score was 0.825 (inactive).
With `CCO[C@H]1OC(C(=O)O)=C[C@@H](C2CCCCC2)[C@@H]1CCCO` the B-score was -0.908 (inactive).
For `COc1ccc(C(=O)Nc2ncc3c(n2)-c2ccccc2CC3)cc1`, the B-score was 0.00103 (inactive).
For `Cc1cc(C(=O)CSc2nc(N)cc(=O)[nH]2)c(C)n1CCc1ccc(Cl)cc1`, the B-score was 0.737 (inactive).
With `COC(=O)C1=C(C(=O)OC)[C@@H]2N(C)c3ccccc3[C@@]23C[C@@H](C(=O)OC)N(C(C)=O)C3=N1` the B-score was 0.294 (inactive).
`CSc1nsc(SC)c1NC(=O)OC1CCCCC1` was tested, and the B-score was -4.23 (active).
For `COP1(=O)C[C@@H](O)[C@@H](O)[C@@H](COCc2ccccc2)O1` (some centres undefined), the B-score was 0.634 (inactive).
For `O=C(CN1CCN(c2ccccn2)CC1)NC1CCCCC1`, the B-score was 0.646 (inactive).
`O=c1c2ccccc2c(-c2ccc(F)cc2)nn1-c1ccc(C(F)(F)F)cc1` was tested, and the B-score was 0.392 (inactive).
With `Cc1nn(C)c(Oc2ccccc2)c1CCNS(=O)(=O)c1ccc(F)cc1` the B-score was -1.06 (inactive).
`Cn1c(SCC(=O)N2CCCc3ccccc32)nc2ccccc2c1=O` was tested, and the B-score was -2.58 (inactive).
With `CCOC(=O)c1sc(NC(=O)CSc2nc3c(c(=O)n2-c2ccccc2)SCC3)c(C(=O)OCC)c1C` the B-score was -0.157 (inactive).
For `Cc1ccc(/C=N/NC(=O)c2sccc2OCc2ccc(F)cc2)cc1`, the B-score was -0.514 (inactive).
With `COc1ccccc1N1CCN(Cc2ccc(OC)c3ccccc23)CC1` the B-score was -1.06 (inactive).
For `CC(=O)N[C@H]1[C@H]([C@H](O)[C@H](O)CO)OC(C(=O)O)=C[C@@H]1O`, the B-score was 0.744 (inactive).
In the case of `COc1cccc(CNc2nc3nc4c(c(=O)n3[nH]2)CCC4)c1`, the B-score is reported as -0.11 (inactive).
`C#CCOCCOCCOCCNc1nc(N2CCN(C(=O)[C@H](C(C)C)n3cc(CCO)nn3)CC2)nc(N2CCN(C(=O)[C@H]([C@@H](C)CC)n3cc(CCCN=C(N)N)nn3)CC2)n1` was tested, and the B-score was 0.0921 (inactive).
In the case of `C#CCCOC(=O)N1C2=NC(C(=O)OC)=C(C(=O)OC)[C@@H]3N(C)c4ccc(OC)cc4[C@]23C[C@H]1C(=O)OC`, the B-score is reported as 0.061 (inactive).
With `COc1ccc(CCNC(=O)C2CCCN(Cc3nc(-c4cccc(Cl)c4)oc3C)C2)cc1OC` (centres undefined) the B-score was -3.48 (active).
`Cc1ccc(NC(=O)c2nc[nH]c2C(=O)N[C@@H](CCCCNC(=O)OC(C)(C)C)C(=O)OC(C)(C)C)cc1` was tested, and the B-score was -0.574 (inactive).
With `O=C(Nc1cccc2ncccc12)c1ccc(-c2ccc(Cl)cc2Cl)o1` the B-score was -0.641 (inactive).
With `Cc1cccc(S(=O)(=O)CC(=O)Nc2nc(-c3ccccc3)cs2)c1` the B-score was -8.29 (active).
`O=C1CCCC2=C1C(c1ccccc1)n1c(s/c(=C/c3cccc(F)c3)c1=O)=N2` (centres undefined) was tested, and the B-score was 0.975 (inactive).
In the case of `O=C(Nc1ccn(Cc2ccc(F)cc2)n1)c1ccncc1`, the B-score is reported as 0.582 (inactive).
With `CC1CN(c2nc(-c3ccccc3)nnc2-c2ccccc2)CC(C)O1` (centres undefined) the B-score was -0.222 (inactive).
With `Cc1ccc(SCCN2C(=O)NC(C)(C)C2=O)cc1` the B-score was 0.269 (inactive).
`CSc1cccc(NC(=O)CSc2ccccc2)c1` was tested, and the B-score was -6.09 (active).
`CCCc1nc2ccccc2c(=O)n1/N=C/c1ccc(O)c(O)c1` was tested, and the B-score was 0.0906 (inactive).
With `COc1ccccc1OCCNc1cc(N2CCOCC2)ccc1[N+](=O)[O-]` the B-score was -0.763 (inactive).
`CC(C)NC(=O)C(=O)NCCCOC(C)C` was tested, and the B-score was 0.568 (inactive).
`COc1ccc(-c2nc3ccccc3n2CCC(C)C)cc1OC` was tested, and the B-score was -6.94 (active).
In the case of `C=CCn1c(SCC(=O)Nc2nc3ccccc3s2)nnc1-c1ccccc1O`, the B-score is reported as -5.9 (active).
For `COc1ccc(C(=O)CN2C(=O)NC(C)(c3ccc(C)cc3)C2=O)cc1OC` (centres undefined), the B-score was -0.586 (inactive).
For `COCCn1c(-c2ccc(OC)c(OC)c2)nc2ccccc21`, the B-score was 0.414 (inactive).
In the case of `CC[C@H](C)[C@@H](C(=O)N1CCNCC1)n1cc([C@@H](N)Cc2ccc(O)cc2)nn1`, the B-score is reported as 0.0182 (inactive).
In the case of `CCn1c(O)c(N=NC2=NC(=O)CS2)c2cc(C)ccc21`, the B-score is reported as -4.99 (active).
`O=C(NCc1ccco1)c1cc2sccc2n1Cc1ccc(F)cc1` was tested, and the B-score was -5.53 (active).
With `CCC1(CC)Cc2ccccc2-c2nc3ccccc3c(=O)n21` the B-score was -0.963 (inactive).
In the case of `CC(=O)n1cc([C@@H]2C=C(C(=O)N3CCN(Cc4ccc5c(c4)OCO5)CC3)O[C@H](OCc3ccc(CO)cc3)C2)c2ccccc21`, the B-score is reported as -1.49 (inactive).
